This is an account of results in PubChem BioAssay AID686978 (National Center for Advancing Translational Sciences (NCATS), 2013).

Structures are written as SMILES. Hit rate of the full screen: of about 420,000 compounds, about 64,000 (15%) were called active. Another 27% or so got no clear call; they are omitted. The call rests on the fitted dose curve; in most records, active means well fitted inhibition curve with a large enough effect; inconclusive means small, poorly fitted or top-dose-only effect; inactive means flat fitted curve, though single readings scatter. Not all results are given here. Entries that show only a call come without a potency.
Potency means the concentration at half of the fitted maximal effect.

The nature of the test: qHTS for Inhibitors of human tyrosyl-DNA phosphodiesterase 1 (TDP1): qHTS in cells in absence of CPT. Further: nearly all actives have a fitted effect of over 55% in size. The following applies: DT40 Tdp1-/- hTDP1 cells, no CPT, ATP luminescence, 48 h; activity change, negative = growth inhibition: at 46.2 µM (top of the series). Summed up:
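Luminescent ATP content (CellTiter-Glo) served as the growth readout. Knockout chicken DT40 cells expressing human TDP1 were exposed to compounds without camptothecin for a minimum 48 hr at 37 °C.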
As to `CCS(=O)(=O)N(C)[C@@H]1c2cc(C#N)ccc2OC(C)(C)[C@H]1O`, the Potency result was “inactive”.
Then `Brc1cccc(-c2nnn3c2nc(NC2CCCCC2)c2ccccc23)c1`, with “inactive”.
For `CCOC(=O)C1CCN(Cc2c(C(=O)N3CCOCC3)nc3c(C)cccn23)CC1`, the Potency entry is “inactive”.
Then `CCc1cc2c(=O)n(-c3ccccc3)c(SCC(=O)O)nc2s1`, with “inactive”; and `CCOC(=O)C1CCCN(C(=O)Cn2ncc3c(=O)oc4ccc(C)cc4c32)C1` (stereo unspecified), with “inactive”; and `COCCNC(=O)C1CCN(S(=O)(=O)c2ccc3c(c2)OCCO3)CC1`, with “inactive”.
Then `CN(C)c1ccc(/C=C/C=C/c2ccnc3ccccc23)cc1`, with 2 µM (active); and `O=C(Nc1cccc([N+](=O)[O-])c1)Nn1cnnc1`, with “inactive”.
Then `NC(=O)Cc1ccc2c(c1)[nH]c1ccccc12`, with “inactive”; and `COCCCNc1nc2c(-c3cccc(C(F)(F)F)c3)nnn2c2ccccc12`, with “inactive”; and `Cc1c(Cl)c([N+](=O)[O-])nn1Cc1ccc(C(=O)N/N=C\c2cc(Cl)ccc2O)o1`, with 4.61 µM (active).
With `CNC(=O)C1CCN(S(=O)(=O)c2c(C)noc2/C=C/c2cccc(C)c2)CC1`, the Potency entry is “inactive”.
As to `CCc1nc2onc(C)c2c(=O)n1CC(=O)O`, the Potency result was “inactive”.
For the compound `O=C(COC(=O)c1ccc(F)c(S(=O)(=O)N2CCOCC2)c1)NCc1ccc2c(c1)OCO2`, the Potency entry was “inactive”.
Then `CC(C)N1C(=O)C2C(C(=O)NC3CCCCC3)C3C=CC2(O3)C1C(=O)NC1CCCC1` (stereo unspecified), with “inactive”; and `N#CNC1=NCN(CCc2ccccc2)CN1`, with “inactive”; and `CN(NC(=O)C1CC(=O)N(c2ccccc2)C1)C1=NS(=O)(=O)c2ccccc21` (stereo unspecified), with “inactive”.
Then `Cc1ccc2cc(CCNC(=O)c3c(-c4ccccc4Cl)noc3C)c(=O)[nH]c2c1`, with 18.4 µM (active).
Then `CCOc1ccc(C2/C(=C(/O)c3ccc4c(c3)CC(C)O4)C(=O)C(=O)N2CCCn2ccnc2)cc1` (stereo unspecified), with “inactive”.
Turning to `Cc1ccc(Oc2ccc3c(c2)C(=O)N(c2cccc4cccnc24)C3=O)cc1`, the Potency result was “inactive”.
The figure for `CCCCN1C(N)=NC[C@@H]1CC1CCCCC1` is 16.4 µM (active).
Regarding `CCNC(=O)COc1cc(C)c(Br)c(C)c1`, the Potency entry is “inactive”.
Then `O=[N+]([O-])c1cccc(C2=NCCS2)c1`, with “inactive”.
Then `O=[N+]([O-])c1ccc(Sc2n[nH]c(-c3ccco3)n2)nc1`, with “inactive”; and `CC(=O)N(c1ccc2oc(=O)sc2c1)S(=O)(=O)c1ccc(C)cc1`, with 16.4 µM (active); and `CC(C)NC(=O)c1ccc(Sc2ccccc2)c([N+](=O)[O-])c1`, with “inactive”.
The entry for `Cc1ccc2cc(C)c(N3CCC(C)CC3)nc2c1` is “inactive”; for `Cc1ccc(S(=O)(=O)/N=C(/Nc2ccc3[nH]c(=O)[nH]c3c2)c2ccccc2)cc1` it is “inactive”.
Regarding `Cc1ccc(C)c(-n2c(SCC(=O)O)nc3sc4c(c3c2=O)CCCC4)c1`, the Potency result is “inactive”.
Then `Cc1c(NC(=O)CSc2cccc3cccnc23)c(=O)n(-c2ccccc2)n1C`, with 23.1 µM (active); and `Cc1ccccc1Nc1nnc(SCC(=O)c2cc3ccccc3o2)s1`, with “inactive”.
